Here are results for 18 compounds from PubChem BioAssay (EPA / NIEHS).

Molecules are shown by their SMILES. Inconclusive results are not listed. The source made the active and inactive calls. Rule for the calls: active = hit-call score of the fitted dose curve at least 0.9, where 1 is the maximum; inconclusive = response in the unintended direction; inactive = score below 0.9.

The target in this test is human Peroxisome Proliferator-activated Receptor alpha (PPARa), PPARA (gene 5465) (UniProt Q07869). The experiment in a line: NVS_NR_hPPARa: NovaScreen (NVS) Nuclear Receptor Binding Assay for human Peroxisome Proliferator-activated Receptor alpha (PPARa) (AID 2283359).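 Note: activity means loss of TR-FRET signal versus DMSO baseline.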 Here is the method: NVS_NR_hPPARa is a biochemical, single-readout assay that uses extracted gene-proteins in a cell-free assay. Measurements were taken 1 hour after chemical dosing in a 384-well plate.NVS_NR_hPPARa is one of one assay component(s) measured or calculated from the NVS_NR_hPPARa assay. It is designed to make measurements of fluorescent resonance energy transfer, a form of binding reporter, as detected with fluorescent resonance energy transfer signals by Time-Resolved Fluorescence Resonance Energy Transfer (TR-FRET) technology.Data from the assay component NVS_NR_hPPARa was analyzed into 1 assay endpoint. This assay endpoint, NVS_NR_hPPARa, was analyzed in the positive analysis fitting direction relative to DMSO as the negative control and baseline of activity. Using a type of binding reporter, loss-of-signal activity can be used to understand changes in the binding as they relate to the gene PPARA. Furthermore, this assay endpoint can be referred to as a primary readout, because the performed assay has only produced 1 assay endpoint. To generalize the intended target to other relatable targets, this assay endpoint is annotated to the nuclear receptor intended target family, where the subfamily is non-steroidal.
Sequence of human Peroxisome Proliferator-activated Receptor alpha (PPARa), PPARA (gene 5465) (Q07869 whole entry, looked up): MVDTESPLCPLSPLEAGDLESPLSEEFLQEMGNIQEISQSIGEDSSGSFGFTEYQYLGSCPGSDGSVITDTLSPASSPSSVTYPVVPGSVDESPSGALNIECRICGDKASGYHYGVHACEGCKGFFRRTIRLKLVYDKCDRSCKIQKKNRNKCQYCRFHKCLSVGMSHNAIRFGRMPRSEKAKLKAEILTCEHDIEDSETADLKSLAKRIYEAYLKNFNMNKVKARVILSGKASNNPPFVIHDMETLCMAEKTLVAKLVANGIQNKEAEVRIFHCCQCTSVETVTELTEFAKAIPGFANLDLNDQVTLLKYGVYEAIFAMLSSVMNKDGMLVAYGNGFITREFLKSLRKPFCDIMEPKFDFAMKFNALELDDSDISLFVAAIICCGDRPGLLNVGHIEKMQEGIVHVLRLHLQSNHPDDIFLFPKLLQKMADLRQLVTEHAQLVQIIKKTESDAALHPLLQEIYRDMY
Binding assays used specific radioligands (tritiated, iodinated) with non-radioactive competitive displacement ligands in agonist or antagonist protocols (as indicated) and various reference compounds and inhibitors to titrate specific binding to receptors and transporters. Most enzyme assays (CYPs, kinases, phosphatases, proteases, HDACs) used recombinant protein and specific substrates (fluorescence mostly, some colorimetric and radioactive) and inhibitors, followed by a biochemical separation of substrate and product. All assays for the biochemical HTS were initially run in duplicate at a single concentration (10 uM for CYP450 assays and 25 uM for all others). […] Each assay was run with positive and negative controls, and concurrent controls on every plate. The follow-up (secondary) screen tested active chemical-pairs in concentration series, as well as a few additional assays not tested in the primary screen, some selected negative inactives, and several cases re-run in the concentration series for confirmatory purposes.
With `Oc1ccc2c(c1)-c1ccccc1C2`, the call was inactive.

With `O=C(O)c1cccc(Oc2ccccc2)c1`, the result was inactive. `COc1cccc(-c2ccc(/C=C\CN3CCCCCC3)cc2Cl)c1`: the compound was classed as inactive. As for `Cc1ccc(N)cc1O`, the outcome was inactive. With `CCCCCCCCCCCCCCCO`, the compound was classed as inactive.

For the compound `CCOc1cccc(-n2cc(C(=O)N3CCN(c4cc(C(=O)O)c5ccccc5c4)CC3)nc2-c2ccc(C)cc2)c1`, the outcome was inactive. Still for that read-out and setting: then `Fc1ccccc1[C@@H](F)COC1CCC(Nc2ncnc3[nH]ncc23)CC1` (stereo partly drawn), with “inactive”; and `CN(C)c1ccc(Cc2ccc(N(C)C)cc2)cc1`, with “inactive”.

Usually AC50 stands for the concentration at which the activity in the assay is half-maximal. Turning to `Nc1ccc(Nc2ccccc2)cc1`, the AC50 is 46.3 µM (active). On to `CCOC(=O)c1ccc(C2CCC(NC[C@H](O)COc3ccc(O)c(NS(C)(=O)=O)c3)CC2)cc1` (stereo partly drawn), for which the call was inactive. `CCOC(=O)COc1ccc2c(c1)CC(NCC(O)c1cccc(Cl)c1)CC2` (stereo not drawn): the result was inactive. In the case of `CNS(=O)(=O)c1cc(C(=O)N2CCC(CCN3C4CCC3CC(n3c(C)nc5ccccc53)C4)(c3cccc(F)c3)CC2)c(Cl)cc1F` (stereo not drawn), the result was inactive. As for `CCc1cc(SCc2sc(-c3ccc(C(F)(F)F)cc3)nc2CN2CCN(c3ccc(OC)cc3)CC2)ccc1OCC(=O)O`, the half-maximal activity concentration (AC50) was 0.00361 µM (active). As to `CC(C)=CCCC(C)=CC=O`, the compound was called inactive.

Take `CCCCC(CC)COC(=O)c1ccc(C(=O)OCC(CC)CCCC)cc1` (stereo not drawn): the AC50 is 25 µM (active). `CCCCCCc1ccc(O)cc1O`: the result was inactive. In the case of `Cn1cnc([N+](=O)[O-])c1Sc1ncnc2nc[nH]c12`, the outcome was inactive.

As for `CC(C)=CCCC(C)CCO` (stereo not drawn), the result was inactive.
